Bioassay records deposited in PubChem BioAssay by several laboratories.
Sampled rows, rich in hits. Any-hit rate of the full collection: about 32%.
CYP2C19 inhib: blockers of cytochrome P450 2C19 activity – biochemical, luminescence, ADME assay, primary screen. actives 21% (n = 96,000). inhibition, % at 5 µM. CYP2C19 Supersomes, luciferin-H EGE luminescence, 30 min. P33261;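 active = CYP2C19 inhibition above a set limit at 5 µM in the primary screen, cut at about 50% in these data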;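 also: plate controls were negative control wells for no effect and 2.5 mM tranylcypromine positive control for full effect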
CYP2C9 activ: human CYP2C9 activators, primary screen, biochemical, luminescence. AID 1024, 2008. activation factor at 5 µM. actives 1.4% (n = 96,000). recombinant CYP2C9, luciferin-H conversion; hits give high values; factor 1 = untreated enzyme, 0 = blocked. Cytochrome P450 2C9 (Homo sapiens), P11712;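 active = activation factor of 2 or more for CYP2C9 at a 5 µM dose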;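 also: 0 = sulfaphenazole-blocked wells and 1 = vehicle-only wells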
Target sequence (P11712 whole entry, looked up): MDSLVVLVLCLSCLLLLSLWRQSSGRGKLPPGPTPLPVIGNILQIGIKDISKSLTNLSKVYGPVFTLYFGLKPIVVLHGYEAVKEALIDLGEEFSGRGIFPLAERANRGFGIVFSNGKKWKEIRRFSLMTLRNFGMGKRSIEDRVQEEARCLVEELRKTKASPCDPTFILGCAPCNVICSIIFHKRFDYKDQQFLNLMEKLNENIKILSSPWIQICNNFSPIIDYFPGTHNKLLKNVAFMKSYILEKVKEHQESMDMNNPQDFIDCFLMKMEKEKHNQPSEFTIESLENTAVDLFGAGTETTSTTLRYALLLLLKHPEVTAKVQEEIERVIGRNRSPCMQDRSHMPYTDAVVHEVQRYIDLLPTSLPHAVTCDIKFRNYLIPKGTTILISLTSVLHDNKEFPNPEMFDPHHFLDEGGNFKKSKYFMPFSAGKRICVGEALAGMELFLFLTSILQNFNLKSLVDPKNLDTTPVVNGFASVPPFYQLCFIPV
CYP2C9 inhib: blockers of cytochrome P450 2C9 activity – biochemical, luminescence, ADME assay, primary screen; P11712; CYP2C9 Supersomes, luciferin-H conversion; inhibition, % at 5 µM; AID 777, 2007; actives 20% (n = 96,000);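 active = blocking of liver enzyme CYP2C9 beyond about 50% at 5 µM, limit read from the data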
CYP2C19 act: human CYP2C19 activators, primary screen, biochemical, luminescence; recombinant CYP2C19, luciferin-H EGE luminescence; hits give high values; 0 = fully inhibited enzyme, 1 = untreated enzyme; 96,000 tested, under 10 active; AID 1025, 2008; activation factor at 5 µM;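 active = activation factor of at least 2 at 5 µM in the primary screen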;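 also: 0 = wells with 2.5 mM tranylcypromine and 1 = vehicle-only wells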
PostGolgi yeast: phenotypic screen on post-Golgi transport, primary screen; post-Golgi transport phenotypic cell assay; inhibition, % at 10 µM; actives 0.9% (n = 98,000); AID 739, 2007;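 also: yeast cells grown in 1536-well plates; yeast grown about 18 h at 30C before absorbance read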
PostGolgi ctrl: growth inhibition of yeast control strain, primary screen, counter-screen for post-Golgi transport modulator project | efflux-deficient yeast background strain, growth absorbance A615, 16 h | inhibition, % at 10 µM | actives 5% (n = 98,000) | AID 738, 2007
Active calls of the source: *; nt = no result shown. Rule as the data show it, unless noted: active = inhibition above about 30%; inactive = the rest.

SMILES	CYP2C19 inhib	CYP2C9 activ	CYP2C9 inhib	CYP2C19 act	PostGolgi yeast	PostGolgi ctrl
Cc1cc(C)cc(OCC(=O)N2CCCCCC2)c1	53.5*	1.2	-15.5	0.5	-10.8	33.9*
CC1CCCCC1NC(=O)c1ccc(S(=O)(=O)N2CCCC2)cc1 (stereo not drawn)	6.2	0.8	20.1	0.9	-1.6	7.3
CCCC(=O)NC(=S)Nc1ccc(NC(=O)c2cccs2)cc1	51.7*	0.2	85.0*	0.5	-1.9	-4.7
Cc1cc(C)n2cc(CSc3nnc(N)s3)nc2n1	-5.9	1.1	-5.5	1.1	5.0	3.3
Cc1noc(C)c1C(=O)Nc1nc(C23CC4CC(CC(C4)C2)C3)cs1	6.1	1	0.8	0.9	-0.5	22.8
CCN=c1scc(C)n1/N=C/c1ccsc1	60.3*	0.6	37.5	0.4	-1.1	2.6
COC(=O)c1c[nH]n2c(=O)cc(CCl)nc12	-8.2	0.8	24.3	1.1	13.4	8.0
Cc1occc1C(=O)NC(C)c1ccc2c(c1)OCO2 (stereo not drawn)	62.0*	1	-3.3	0.4	14.4	6.8
Cc1cc(C)n(-c2nc(C)nc(NCc3ccccc3)n2)n1	1.9	0.8	18.2	1	-12.5	11.6
CN(CC(=O)N1CCCCCC1)S(=O)(=O)c1cccc2cccnc12	16.5	3.3*	-225.9	0.8	6.0	0.9
CCCc1cc(C(=O)NCCc2ccc(OC)c(OC)c2)no1	94.0*	0.3	68.5*	0.1	6.7	2.7
O=C(Nc1cccc(-c2nnn(CC(=O)N3CCc4ccccc4C3)n2)c1)C1CCC1	83.7*	0.5	46.8	0.2	-7.9	1.6
CCC1CC(CSc2ncn[nH]2)OC1=O (stereo not drawn)	5.5	0.9	12.6	0.9	-1.6	1.8
CS(=O)(=O)c1nc(-c2ccc(Br)cc2)cc(-c2ccccc2)c1C#N	57.2*	0.3	73.2*	0.4	9.8	74.1*
c1ccc(OCc2nn3c(C4CCCCC4)nnc3s2)cc1	13.5	0.5	51.3*	0.9	-3.8	12.1
COC(=O)CSc1nc(SCc2ccc(C)cc2)nc2c1CCCC2	95.3*	0	97.4*	0	-2.4	8.2
O=C(CCn1cccc1)Nc1ccccc1F	22.0	0.9	7.1	0.8	7.1	20.6
Cc1nc2ccccn2c1/C(O)=C1\C(=O)C(=O)N(CCN(C)C)C1c1cccnc1 (stereo not drawn)	-3.7	1	-2.6	1	6.0	0.3
CCC1=NC(c2ccccc2OC)N(O)C1(C)C (stereo not drawn)	-1.0	1.1	-6.0	1	-5.5	-2.2
CC12CC(c3ccccc3O1)C(C(=O)NCc1ccccc1)C(=O)N2 (stereo not drawn)	60.4*	0.8	20.6	0.4	35.2*	9.6
COC(=O)c1ccc(C)c(NC(=O)CN(c2ccc3c(c2)OCO3)S(C)(=O)=O)c1	70.5*	0.3	68.7*	0.3	14.5	-0.5
CC(=O)N1CCc2cc(S(=O)(=O)NC(C(=O)Nc3nc(C)cs3)C(C)C)ccc21 (stereo not drawn)	1.6	1	1.5	1	9.9	2.4
CCc1[nH]c(=O)c(C#N)c2c1CSC(C)(C)C2	nt	nt	nt	nt	1.2	10.4
O=C(Nc1ccccc1-c1nnn(CC(=O)N2CCc3ccccc3C2)n1)C1CCC1	20.5	0.4	64.6*	0.8	3.5	6.2
CS(=O)c1ccccc1COC(=O)Nc1cccc(Cl)c1 (stereo not drawn)	39.5	1.2	-20.9	0.6	1.0	8.1
O=C(Nc1nnc(-c2ccc(Cl)cc2)o1)c1nc2ccccc2s1	0.7	0.8	20.4	1	1.6	-3.5
CN(C)c1ccc(/C=c2\sc3n(c2=O)CCCN=3)cc1	20.0	0.9	9.1	0.8	16.4	23.9
O=c1cc(-c2ccccc2)[nH]c2[nH]n(-c3ccccc3)c(=O)c12	0.0	0.4	56.5*	1	23.2	4.8
CCC(=O)Nc1cccc(-c2nc3ccccc3c(=O)o2)c1	23.3	1.3	-25.1	0.8	0.6	-5.2
